This is a sample that favours compounds with a hit; in the whole collection about 11% have one here.
HP1b binding inh: HP1-beta chromodomain-methylated histone interaction inhibition. P83916. AlphaScreen HP1-beta / biotin-H3K9me3 peptide binding. Potency, µM (highest dose often 114 µM), for inactives: at the top dose activity change, negative = inhibition, hits mostly inhibitors. 390,000 compounds, 0.56% hits. AID 540317; also: nearly all actives have a fitted effect of over 70% in size
Target sequence (P83916 whole entry, looked up): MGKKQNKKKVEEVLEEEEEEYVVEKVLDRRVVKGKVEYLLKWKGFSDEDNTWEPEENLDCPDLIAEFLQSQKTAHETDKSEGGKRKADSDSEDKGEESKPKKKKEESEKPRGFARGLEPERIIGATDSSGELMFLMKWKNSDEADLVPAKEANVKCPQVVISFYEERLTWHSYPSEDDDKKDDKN
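HP1-beta protein (50 nM final) preincubated 30 min at room temperature with biotinylated H3(1-18)K9me3 peptide (50 nM) in PBS pH 7.4, 0.01% Tween-20, then compound added for 30 min. AlphaScreen streptavidin donor/nickel chelate acceptor beads (10 ug/mL final), 30 min dark, luminescence read.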
BAZ2B inh: BAZ2B (human) inhibition; Q9UIF8; Potency, µM (series often up to 114 µM), inactives show top-dose activity change, negative = inhibition, most hits filed as inhibitors; AlphaScreen BAZ2B-H3K14Ac peptide displacement; 360,000 compounds, 4.4% hits; AID 504333; also: % is scaled to controls: 0 for no effect and ±100 for the full control effect; nearly all actives have a fitted effect of over 60% in size
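AlphaScreen displacement of biotin-H3(5-23)K14Ac peptide (50 nM final) from BAZ2B (50 nM final) in PBS pH 7.4, 0.01% Tween-20; complex preformed 30 min RT, then compounds (top 110 uM) 30 min RT, beads 20 min dark.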
JMJD2A Tudor: JMJD2A Tudor domain (human) inhibition; Potency, µM (highest dose often 114 µM), for the others: top-dose activity change, negative = inhibition, hits mostly inhibitors; 390,000 compounds, 4.4% hits; AlphaScreen JMJD2A-Tudor / H3K4me3 peptide binding; also: % is scaled to controls: 0 for no effect and ±100 for the full control effect; nearly all actives have a fitted effect of over 50% in size
L3MBTL1 inh: blocks human L3MBTL1; Q9Y468; 230,000 compounds, 0.66% hits; AlphaScreen L3MBTL1–H3K9me1 peptide binding; Potency, µM (series often up to 57.1 µM), without a hit: at the highest dose activity, negative = inhibition, hits mostly inhibitors; also: % is scaled to controls: 0 for no effect and ±100 for the full control effect; nearly all actives have a fitted effect of over 60% in size
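L3MBTL1 50 nM + b-AHA-H3(1-15)K9me1 75 nM, 30 min RT; compound added, 30 min RT; streptavidin donor/Ni-chelate acceptor beads 10 ug/mL each final, 30 min RT dark; AlphaScreen read.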
G9a block: inhibitors of human histone lysine methyltransferase G9a; 350,000 compounds, 8.8% hits; Potency, µM (top dose mostly 102 µM), without a hit: top-dose activity, negative = inhibition, actives largely listed as inhibitors; G9a H3K9 monomethylation, AlphaScreen, 2 h; Q96KQ7; also: % is scaled to controls: 0 for no effect and ±100 for the full control effect; nearly all actives have a fitted effect of over 75% in size
Target sequence (Q96KQ7 913-1193 limits assumed): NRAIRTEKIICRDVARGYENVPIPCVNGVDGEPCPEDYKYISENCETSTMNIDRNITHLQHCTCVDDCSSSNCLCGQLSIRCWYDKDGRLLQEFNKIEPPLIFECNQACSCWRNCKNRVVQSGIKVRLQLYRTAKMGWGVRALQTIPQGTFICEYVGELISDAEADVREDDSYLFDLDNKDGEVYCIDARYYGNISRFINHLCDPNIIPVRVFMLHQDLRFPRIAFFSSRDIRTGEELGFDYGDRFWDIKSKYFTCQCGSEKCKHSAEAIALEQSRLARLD
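G9a (20 nM) preincubated 15 min RT with compounds, then 500 nM biotinylated H3K9 peptide and 20 uM SAM added; 2 h RT reaction. Monomethyl-H3K9 product detected by AlphaScreen with anti-H3K9me1 antibody, streptavidin donor and anti-rabbit IgG acceptor beads.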
Starred values were filed as active, the others as inactive; ? = inconclusive; . = no result given; [ ] = dose if it differs, or a comment. Calls follow the shape of the dose curve; as a rule, active = well fitted inhibition curve with a large enough effect; inconclusive = small, poorly fitted or top-dose-only effect; inactive = no such curve, though single readings can be large or run the other way. Potency is read from the fitted curve at half-maximal effect.

SMILES	HP1b binding inh	BAZ2B inh	JMJD2A Tudor	L3MBTL1 inh	G9a block
CCOCCc1nn2c(=O)cc(COC(=O)c3ccc4c(c3)OCO4)nc2s1	98%	3%	-22%	.	11%[59 µM]
Cc1ccc2c(c1)sc(-c1ccc(N(C)C)cc1)[n+]2C	23%	-36%	-34%	.	50µM*
COc1ccc(N(Cc2cc(=O)[nH]c3ccccc23)C(=O)c2ccco2)cc1	10%	1%	?	40%	50µM*
N/C(=N\OC(=O)/C=C/c1ccccc1Cl)c1ccccn1	60%	79µM*	-7%	.	-7%[59 µM]
O=C(c1cccc(Cl)c1)N1c2nc(-c3ccco3)nn2C2(CCCCC2)[C@@H]2CCCC[C@@H]21	-5%	-15%	-21%	.	-7%[59 µM]
COc1ccc(C=C2NC(=S)NC2=O)cc1	-6%	.	-30%	.	.
S=C(NCCN1CCOCC1)N1CCN(c2cccc(Cl)c2)CC1	-29%	28µM*	8.9µM*	.	35µM*
N#CC1=C(N)SC(N)=C(C#N)C1CCc1ccccc1	41%	-25%	-25%	6%[11.4 µM]	?
CCN(CC)CCOC(=O)c1ccc(NC(=O)CCCN2C(=O)S/C(=C/c3ccc(OC)cc3)C2=S)cc1	?	?	?	.	40µM*
Oc1ccccc1N1CCN(CC(O)COCc2ccccc2Cl)CC1 (configuration not stated)	?	50µM*	20µM*	-30%	10µM*
CCOC(=O)C1=C[C@@H](C(=O)OCC)[C@@H]2C3=C(C(=O)C2(C)C)[C@H](c2ccccc2)[C@@H]2C(=O)N(c4ccccc4)C(=O)[C@@H]2[C@@H]3C1	21%	.	-18%	.	.
COc1ccc(C2=NN(C(=O)c3cccs3)C(O)(C(F)(F)F)C2)cc1 (configuration not stated)	49%	13%	1%	.	-27%
Clc1nc(NCc2ccco2)c2[nH]cnc2n1	5%[57 µM]	.	-2%[57.1 µM]	.	.
CCc1ccccc1N(C)C(=O)c1nn(C)c2c1CSc1ccccc1-2	46%	4%	4%	.	-36%[59 µM]
CCOc1ccc(NC(=O)CC2C(=O)N(c3ccc(Cl)cc3)C(=O)N2Cc2cccs2)cc1 (configuration not stated)	17%	-14%	-9%	.	0%[59 µM]
CCN(C(=O)c1ccc2c(=O)n3c(nc2c1)CCCCC3)c1cc(C)ccc1C	34%	4%	4%	.	0%[59 µM]
COC(=O)c1ccccc1NC(=O)Cn1c(=O)n(-c2ccc(C)cc2)c(=O)c2ccccc21	12%	4%	5%	.	3%[59 µM]
Cc1ccccc1Nc1c(-c2ccc(N3CCOCC3)cc2)nc2ccc(Cl)cn12	12%	-39%	?	.	?
Nc1cc(Cl)ccc1N1CCCC1	-16%	?	?	8%	14µM*
CSC1=NCCN1C(=O)c1c(F)cccc1Cl	51%	-1%	-4%	.	50µM*
COc1ccc(NC(=O)c2ccc(-c3nc(CSc4ccc(C)cc4)c(C)o3)cc2)cc1Cl	7%	-9%	-22%	.	-8%[59 µM]
O=C(/C(=C/O)N=Nc1ccccc1Cl)c1ccccc1	32µM*	13µM*	-26%[11.4 µM]	?	40µM*
COCCCNCC(=O)c1c(N)n(Cc2ccccc2)c(=O)n(C)c1=O	-16%	?	79µM*	2%	?
COc1ccc(S(=O)(=O)N2CCC(c3cc(-c4cccc5ccccc45)n[nH]3)CC2)cc1	23%	-6%	-26%	-6%	.
COc1cc(C(=O)Nc2nnc(C(C)(C)C)s2)c([N+](=O)[O-])cc1OC	?	-2%	-7%[57.1 µM]	1%	10µM*
SMILES	HP1b binding inh	BAZ2B inh	JMJD2A Tudor	L3MBTL1 inh	G9a block
OCCN(Cc1ccccc1)Cc1cccc(Cl)c1Cl	?	50µM*	10µM*	0%	?
CN(C)c1ccc(-c2cncnc2NCCN2CCOCC2)cc1	.	.	.	.	-2%[0.501 µM]
Cc1cc(N2CCOCC2)nc2ccc(NC(=S)N3CCN(c4ccccc4)CC3)cc12	20%	.	-22%	.	?
CC(C)(C)c1ccc(OCCNCc2ccccc2)cc1	?	-8%	2.2µM*	9%	45µM*
O=c1c2oc3ccccc3c2n(Cc2cccc(C(F)(F)F)c2)c(=O)n1Cc1ccc2c(c1)OCO2	52%	-27%	0%	.	?
O=C(/C=C\c1ccccc1OC(=O)c1ccccc1F)c1cc2ccccc2o1	-13%	-31%	-36%	-17%	45µM*
Cc1scc(-c2n[nH]c(=S)n2Cc2ccccc2)c1C	21%	-31%	-5%	-12%	1.6µM*
c1cncc(-c2nc(-c3ccc4c(c3)OCO4)cs2)c1	20%	-8%	-28%	1%	16%[59 µM]
CCc1ccc(NC(=S)N(CCN2CCOCC2)Cc2ccccc2F)cc1	9%	-22%	-18%	.	1%
O=C1NN(c2cccc(Br)c2)C(=O)/C1=C\c1ccc(O)cc1	2%	-36%	-25%	.	3.5µM*
CC(=O)C1=C(C)NC(SCc2cccc3ccccc23)=C(C#N)C1c1ccco1 (configuration not stated)	37%	-8%	10µM*	-1%	32µM*
CCOC(=O)N1CC=C2C(C#N)=C(N)C(C#N)(C#N)[C@H](c3ccsc3)[C@H]2C1	41%	-4%	-4%	7%	45µM*
O=C(Cc1csc(-c2ccccc2)n1)NCc1ccc(F)cc1	36%	6%	6%	-6%	45µM*
COc1ccc(CC(=O)N/N=C(/C)c2ccco2)cc1	26%	-12%	-15%	4%	.
COc1cc(C(=S)N2CCCC2)cc(OC)c1O	-25%	-3%	2%	.	32µM*
COc1ccc(-c2nc(C)c(CCNC(=O)C(=O)Nc3ccccc3F)s2)cc1	15%[57 µM]	2%	-15%	.	21%[59 µM]
CC(=O)NS(=O)(=O)c1ccc(NS(=O)(=O)c2ccc3ccccc3c2)cc1	72%	4%	5%	.	?
CCOC(=O)N1CCC(N2Cc3cccc(C(=O)Nc4ccc(N(CC)CC)cc4C)c3C2=O)CC1	?	14µM*	25µM*	.	10µM*
Cc1ccc(C)c(S(=O)(=O)Nc2ccc(O)c(C(=O)O)c2)c1	?	.	-31%[57.1 µM]	-2%	?
Cc1ccc(N=Cc2ccc[nH]2)c(O)c1	-7%	?	-31%	-16%	?
O=C(N=C1c2ccccc2CN1c1cccc(Cl)c1)c1cccnc1	50%	-8%	0%	-5%	50µM*
CCCN(C(=O)Cn1ncc2c([nH]c3ccccc32)c1=O)c1ccc(F)cc1	25%	-9%	-17%	.	-31%[59 µM]
CC1CCN(C(=O)Nc2ccc3nc(-c4ccco4)c(-c4ccco4)nc3c2)CC1	11µM*	.	13µM*	.	.
CSc1ccccc1C(=O)NC1CCSc2ccccc21 (configuration not stated)	5%	-9%	-26%	.	40µM*
Cc1cccc(-n2c(-c3csc(C)c3)n[nH]c2=S)c1	?	-33%	11µM*	.	0.32µM*
CCC1CCCCN1CCCNC(=O)CN1C(=O)c2cccnc2Oc2ccc(Cl)cc21 (configuration not stated)	20%	-27%	-10%	.	6%
CN(CC(=O)NCc1ccc(F)cc1)S(=O)(=O)c1ccc2[nH]c3c(c2c1)CCCC3	-2%	40µM*	?	.	16µM*

Screens: PubChem BioAssay, National Center for Advancing Translational Sciences (NCATS)
